Source: PubChem (several laboratories)
In the library only some 4.2% were active in any assay of this set; here they are far more common.
MITF act – MITF TRPM1 promoter activation in melanoma cells; AID 588334; activation, % at 12.5 µM; 300,000 compounds, 0.75% hits; SK-MEL-5 TRPM1-promoter luciferase, 24 h; % of positive control, neutral wells = 0;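 active = mean activation of at least 80% with every replicate also reaching 80%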;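 also: 0% = neutral control wells and 100% = parthenolide positive control wells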
AHR activator – activators of human aryl hydrocarbon receptor; activation, % at 5 µM; AID 2796; P35869; 320,000 compounds, 2.5% hits; AHR-responsive luciferase reporter cells, luminescence; in the data active = activation above about 47%;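 also: 0% = vehicle wells and 100% = reference agonist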
Wnt act – activates Wnt/beta-catenin signaling in a reporter cell assay; activator, plate reader; 300,000 compounds, 1.2% hits; activation, % at 9.35 µM; in the data active = activation above about 30%, passing the limit was not always enough;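 also: 0% = neutral control wells and 100% = positive control wells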
esBAF inh – blocks esBAF chromatin remodeling in mouse ES cells | Bmi1-luciferase knock-in reporter, 24 h; 100% = twice the neutral-well signal | reporter increase, % at 12.5 µM | 350,000 compounds, 2% hits; in the data active = activation above about 40%;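 also: 0% = median of the plate's neutral control wells and 100% = double that signal; a rise in the Bmi1 reporter signal indicates esBAF inhibition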
GAA850 FXN act – increases GAA850 frataxin promoter reporter activity | AID 540364 | 360,000 compounds, 0.56% hits | HEK293 lucGAA850 FXN promoter luciferase reporter, 24 h; percent of 10 µM SAHA response | activation, % at 6 µM;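 active = activation above the average of all compounds screened plus 3 SD, cutoff fixed separately per campaign, cut at about 7.5% in these data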;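 also: 0% = DMSO wells and 100% = 10 µM SAHA wells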
* marks the source's active call; other numbers are inactive results; u = inconclusive; x = not tested or not shown.

SMILES | MITF act | AHR activator | Wnt act | esBAF inh | GAA850 FXN act
O=c1[nH]n(-c2ccc(F)cc2)c2ncccc12 | x | 17 | -4 | -6 | 1
COc1cc2c(cc1NC(=O)c1ccncc1)oc1ccccc12 | 8 | 64* | x | x | 1
COc1cccc(S(=O)(=O)N[C@H]2CC[C@H](CC(=O)NCc3ccc(Cl)cc3)O[C@@H]2CO)c1 | x | x | x | -5 | x
COc1ccc(C(=O)NC(=S)Nc2nc(C)cc(C)n2)cc1Br | x | -2 | 42* | x | 2
O=C(Cn1cncn1)N/N=C/c1cccc2ccccc12 | -2 | 70* | x | 0 | 3
C[C@H](CO)N1C[C@H](C)[C@H](CN(C)C(=O)Nc2cccc3ccccc23)Oc2c(NC(=O)c3cnccn3)cccc2C1=O | x | x | x | 5 | x
O=C(NCC[C@H]1CC[C@@H](NS(=O)(=O)c2cccc(F)c2)[C@H](CO)O1)C1CCCCC1 | x | x | x | 3 | x
COc1ccccc1NC(=O)N[C@@H]1C=C[C@@H](CC(=O)NCc2ccc(Cl)c(Cl)c2)O[C@H]1CO | x | x | x | 13 | x
CO[C@@H]1CN(C)C(=O)c2cc(NC(=O)NC3CCCCC3)ccc2OC[C@H](C)N(C)C[C@@H]1C | x | x | x | -5 | x
Nc1n[nH]c(N)c1N=Nc1cccc(F)c1 | 33 | 12 | x | 30 | 0
Cc1ccc(S(=O)(=O)N[C@H]2C=C[C@H](CC(=O)N3CCN(c4ccccc4)CC3)O[C@@H]2CO)cc1 | x | x | x | 7 | x
O=C(CSc1ccc(-c2nc3ccccc3[nH]2)cn1)Nc1ccc(S(=O)(=O)N2CCCC2)cc1 | 13 | 4 | 41* | x | -1
CCCNC(=O)C(=O)Nc1ccc(N(C)C)cc1 | 72 | 68* | 12 | 7 | 2
Cc1onc(-c2ccc3c(c2)OCO3)c1-c1ccc2[nH]ccc2c1 | -23 | 26 | -4 | 9 | -2
COc1ccc2c(c1)CCc1c(C(=O)N3CCCCCC3)noc1-2 | 121* | -9 | x | 44* | 6
C[C@@H]1CN([C@@H](C)CO)S(=O)(=O)c2ccc(-c3cccnc3)cc2O[C@H]1CN(C)CC1CC1 | x | x | x | -2 | x
NCC[C@@H]1CC[C@H](NC(=O)NC2CCCCC2)[C@H](CO)O1 | x | x | x | 5 | x
C/C=C/c1cnc2c(c1)C(=O)N([C@@H](C)CO)C[C@H](C)[C@H](CN(C)C(=O)NCCC)O2 | x | x | x | -1 | x
CCCCSc1nnc(-c2c[nH]c3ccccc23)n1C | 44 | -4 | 32* | 72* | 6
O=[N+]([O-])c1ccc(CSc2nc3ncc(Br)cc3[nH]2)cc1 | x | 9 | -2 | x | -1
COc1ccc2oc3ccc(OC)cc3c(=O)c2c1 | x | 7 | x | 98* | 4
CC1CCC(=NNC(=O)c2ccccc2-n2cccc2)CC1 (configuration not stated) | -5 | 40 | -1 | 8 | 0
O=C(O)COc1ccccc1/C=N/NC(=O)c1cc2ccccc2cc1O | -19 | 58* | 13 | x | 2
CC(=O)CSc1ccc(-c2nc3ccccc3[nH]2)cn1 | 3 | 3 | 0 | -19 | 3
O=C(C[C@@H]1C=C[C@H](NC(=O)Nc2ccc3c(c2)OCO3)[C@H](CO)O1)NCCCN1CCOCC1 | x | x | x | -4 | x
SMILES | MITF act | AHR activator | Wnt act | esBAF inh | GAA850 FXN act
Clc1ccc2nc(-c3cccc(Br)c3)c(Cc3ccccc3)n2c1 | x | x | 34* | u | x
O=C(NC(=S)Nc1cccc(O)c1)C12CC3CC(CC(C3)C1)C2 | x | x | 22 | 47* | 0
Cc1cc(-c2ccc(Cl)cc2)c2cnn(C(C)C)c2n1 | 32 | 5 | 4 | 1 | 2
COc1cc(CNc2ccc3[nH]c(=O)[nH]c3c2)ccc1OCc1ccc(F)cc1 | x | 2 | -1 | 26 | 5
Cc1ncsc1CCSc1nc2ccccc2c(=O)n1C | -7 | 96* | -3 | 1 | 6
C[C@@H]1CN([C@H](C)CO)C(=O)Cc2cc(NS(=O)(=O)c3ccc(F)cc3)ccc2O[C@@H]1CN(C)Cc1ccc(Cl)c(Cl)c1 | x | x | x | 5 | x
CCC(=O)N1C[C@@H](O)COC[C@@H]2O[C@H](CC(=O)N3CCCCC3)CC[C@H]21 | x | x | x | -1 | x
O=C(Nc1ccccc1C(=O)N/N=C/c1ccccc1)c1ccco1 | 30 | 48* | 8 | 36 | 5
N#C/C(=C/c1ccc(N2CCCCC2)o1)C(=O)Nc1ccc2ccccc2c1 | 55 | x | -4 | x | 2
O=C(Nc1ccc2c(c1)OCCO2)c1c(Cl)cccc1Cl | x | x | 0 | 10 | 0
O=C1C2C3C=CC(C4CC34)C2C(=O)N1/N=C/c1c[nH]c2ccccc12 (configuration not stated) | -1 | 39 | 11 | 57* | 3
